This is part of a sample that, as a whole, favours compounds with a hit. Of some 83,000 tested, about 20% had one in any assay.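 Interpretation: 100, growth as untreated; towards 0, rising growth inhibition; 0, no net growth; 0 to -100, cell death. Compounds scoring below 10 were considered active.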 Values without a mark were called inactive. The source made the active and inactive calls.

In this assay the test system is HL-60(TB) leukemia. Kind of assay: NCI-60 one-dose screen, 48 h (100 = growth as untreated, 0 = no growth, -100 = all killed). As to conditions: 10 µM unless noted.
As for `C/C(=N\Nc1cc(C)nc2ccc(Br)cc12)c1ccc([N+](=O)[O-])cc1`, the growth was -37.4% (active).
Under `O=C(NCCCNc1nccc(-n2ccc3cccnc32)n1)c1c(F)cccc1F` stands 102%.
In the case of `CCCCCCCCCCCCCC[N+](C)(C)CCCCCCCCCCCCCC`, the growth was 46.6%.
Take `Cc1c(C(=O)O)c(=O)n(-c2ccccc2)n1C`: the growth was 109%.
For the molecule `COc1ccccc1-c1nc2ccc3[nH]ncc3c2c2c1CCCC2`, the growth was 89.6%.
As for `O=C1c2cccc3c(-c4ccc(-c5nc6c7ccccc7c7ccccc7c6[nH]5)cc4)ccc(c23)C(=O)N1CCN1CCNCC1`, the growth was 82.5%.
For `COc1ccc2c(c1)cn1c3ccc(OC)cc3[nH]c(=O)c21`, the growth was -53.8% (active).
Under `C=CCCCCCCCCC(=O)[O][Sn]([CH2]CCC)([CH2]CCC)[CH2]CCC` stands -15.1% (active); under `O=C1/C(=C/c2ccccn2)CCc2ccccc21`, 56.6%.
For the molecule `O=c1cc(-c2nccc3c2[nH]c2ccccc23)c2cc(Cl)ccc2o1`, the growth was 0.737% (active).
Under `COC(=O)[C@]12CC[C@@H](C)[C@H](C)[C@@H]1C1=CC[C@@H]3[C@@]4(C)C(C=O)=C[C@@](C)(COC(=O)c5ccco5)[C@@H]4[C@H](O)C[C@@]3(C)[C@]1(C)CC2` stands -21.9% (active); under `CCn1c2ccc(O)cc2c2c(C)c3c[n+](C(C)C)ccc3c(C)c21`, 70.3%; under `CC(/C=C1\SC(=S)N(CC(=O)NC(Cc2c[nH]c3ccccc23)C(=O)O)C1=O)=C\c1ccccc1` (centres undefined), 100%.
As to `Cc1ccc2cnc(N)c(C#Cc3cncc(C(=O)Nc4ccc(CN5CCN(C)CC5)c(C(F)(F)F)c4)c3)c2c1`, the growth was -59.7% (active).
Take `CCCCCCCCCCCCOB(OCCCCCCCCCCCC)OCCCCCCCCCCCC`: the growth is 107%.
Take `CCC1S/C(=N\N=C(/C)c2cccs2)N(c2ccccc2)C1=O` (centres undefined): the growth was 59.2%.
`COc1ccc(-c2cc(-c3cc(OC)ccc3OC)nc(SCC(C)=O)c2C#N)cc1`: the growth was 86.3%.
As to `N#C/C(=C\NC(=S)N=Nc1c(O)[nH]c2ccccc12)c1nc2ccccc2s1`, the growth was 103%.
Turning to `O=C(CCl)N1c2ccccc2Sc2c1ccc1ccccc21`, the growth was 62.7%.
On to `Clc1c(Cl)[n+](Cc2ccc3ccccc3c2)cn1Cc1ccc2ccccc2c1`, for which the growth was -54.7% (active).
On to `CC(=[N-])N1CCC[C@@H](Nc2c3ccccc3nc3ccccc23)C1.[Cl][Pt].[NH-]CCC[NH-]`, for which the growth was 17%.
On to `CCCCCCCCN(CCCCCCCC)CC(O)c1cc(-c2ccccc2)nc2ccc(OC)cc12` (centres undefined), for which the growth was -28.4% (active).
Take `COc1cc(C(=O)N2N=C(c3ccc(S(C)(=O)=O)cc3)CC2c2ccco2)cc(OC)c1OC` (centres undefined): the growth was 90.3%.
With `O=C1/C(=C/c2ccc(F)cc2)CN(C(=O)CCN2CCC(=NO)CC2)C/C1=C\c1ccc(F)cc1`, the growth was -8.33% (active).

Source of the values: PubChem BioAssay (NCI).
